For orientation: inhibition means the drop in the measured response relative to a control, in per cent.

SMILES strings stand for the structures.

A short description of this experiment: Peg3 promoter luciferase inhibitors, potency, dose response, cell-based, HeLa, CREF/GAPDH counter-screen panel (AID 624167). As to conditions: CREF/GAPDH counter-screens; run 2, dose range 1, at 100 µM (top of the series).
On to `Cc1ccc(OCC(=O)c2cc(C)n(Cc3ccco3)c2C)c([N+](=O)[O-])n1`, for which the inhibition is 66.6%.

For the compound `C=C1CC2(OC1=O)c1ccccc1CCc1ccccc12`, the inhibition amounted to 99.7%.

Regarding `CCCCC(=O)NC(c1ccccc1)c1ccc2cccnc2c1O` (stereo not drawn), the inhibition stood at 45.2%.

`COC(=O)C1C=CC(OC2OC(COC(C)=O)C(OC(C)=O)C(OC(C)=O)C2OC(C)=O)n2c(=O)n(-c3ccccc3)c(=O)n21` (stereo not drawn): the inhibition amounted to 84.2%.

With `COc1cc(C(=O)N/N=C(\c2ccccc2)c2ccccn2)cc(OC)c1OC`, the inhibition was determined as 11.7%.

In the case of `COc1cc(Nc2c3ccccc3nc3ccccc23)cc(OC)c1OC`, the inhibition was 100%.

Regarding `CCCC(=O)NC(c1ccc(C(C)C)cc1)c1ccc2cccnc2c1O` (stereo not drawn), the inhibition was determined as 45.7%.

Regarding `COc1ccc(N(C(=O)CCl)C(C(=O)NC2CCCCC2)c2cccnc2)cc1` (stereo not drawn), the inhibition came out at 82.8%.

Regarding `CC(C)CC1C(=O)N(Cc2cn(Cc3ccco3)nn2)CCS(=O)(=O)N1Cc1ccc(-c2ccc(F)cc2)cc1` (stereo not drawn), the inhibition is 54.7%.

Regarding `O=C(O)c1ccc(N/N=C/c2ccc3c(c2)OCO3)cc1`, the inhibition was found to be 97.7%.

Consider `Cc1cc(C)c2sc(NNC(=O)c3ccc(S(=O)(=O)N4CCc5ccccc5C4)cc3)nc2c1`, for which the inhibition came out at 62%.

Regarding `COc1cc(/C=C2\SC(=Nc3ccccc3OC)NC2=O)ccc1O`, the inhibition came out at 39.3%.

For `O=C(O)c1ccc(N/N=C/c2ccc3nccnc3c2)cc1`, the inhibition stood at 99.2%.

`COc1cc(OC)c2cc(C(=O)N/N=C/c3ccccc3O)[nH]c2c1`: the inhibition came out at 73.3%.

Consider `O=C(O)c1ccc(CN2C(=O)c3cccc4c([N+](=O)[O-])ccc(c34)C2=O)cc1`, for which the inhibition amounted to 100%.

`CCCCCCCn1c(=N)n(CC(=O)c2ccco2)c2ccccc21`: the inhibition was 90.6%.

Consider `O=C(c1ccco1)N1CCN(C(c2ccccc2Cl)c2nnnn2Cc2cccs2)CC1` (stereo not drawn), for which the inhibition was 72.3%.

As to `O=C(CCn1cnc(-c2ccccc2)c1-c1ccccc1)N/N=C/c1ccccc1O`, the inhibition is 55.9%.

As for `CC1=CC2C(C(O)CC3(C)C2CC(C)C32OCOC23COCO3)C2(C)C/C(=C\O)C(=O)C=C12` (stereo not drawn), the inhibition came to 100%.

For the compound `CC(=O)c1ccc(-c2cnc3c(NC=O)cc(-c4ccccc4Oc4ccccc4)cn23)cc1`, the inhibition turned out to be 40%.

As to `Cc1cccc(OCC(=O)NCC(=O)N/N=C/c2cc(Br)cc(Br)c2O)c1`, the inhibition is 74.4%.

Consider `Nc1nonc1-n1nnc(C(=O)N/N=C/c2cc(Br)ccc2O)c1CNc1ccccc1`, for which the inhibition is 66.5%.

For `CS(=O)(=O)c1ccc(-c2cn3cc(C(=O)O)ccc3n2)cc1`, the inhibition was 78.3%.

In the case of `CCOc1cccc(/C=N/NC(=S)Nc2cc(S(=O)(=O)N3CCOCC3)ccc2N2CCOCC2)c1O`, the inhibition was -7.85%.

Consider `CN1C/C(=C/c2ccccc2[N+](=O)[O-])C(=O)/C(=C\c2ccccc2[N+](=O)[O-])C1`, for which the inhibition is 53.9%.

Consider `CCOC(=O)c1c(SCCN2CCCCC2)n(-c2ccccc2)c(=S)n(-c2ccccc2)c1=O`, for which the inhibition was 98%.

Take `OCCCNc1nccc(-c2cc(Nc3cccc(Cl)c3)ncn2)n1`: the inhibition came out at 51.4%.

For `CC1CC(C)C(=O)C(C(CC2CC(=O)NC(=O)C2)OC(=O)CC(=O)c2ccccc2)C1` (stereo not drawn), the inhibition came to 90.5%.

Consider `O=C(N/N=C/c1ccc(Cl)c([N+](=O)[O-])c1)c1cc(-c2ccc3c4c(cccc24)CC3)n[nH]1`, for which the inhibition was 98.4%.

Take `CCCC(=O)NC(c1ccc(N(C)C)cc1)c1ccc2cccnc2c1O` (stereo not drawn): the inhibition is 27.1%.

As for `CC(/C=C/c1ccccc1)=N/NC(=O)c1cc([N+](=O)[O-])cc([N+](=O)[O-])c1`, the inhibition amounted to 12.6%.

Regarding `CCCCCCCNC(=O)C1(CC2CC(c3cccc(Br)c3)=NO2)CCNCC1` (stereo not drawn), the inhibition came to 99.3%.

As to `C/C(=N\NC(=O)c1c(C)nc2ccccn12)c1ccc(O)cc1O`, the inhibition is 7.76%.

These data come from PubChem BioAssay AID624167 (Sanford-Burnham Center for Chemical Genomics, 2012).
